Sm TGR inh: S. mansoni TGR enzyme inhibition; Potency, µM (doses to about 114 µM), without a hit: top-dose activity change, negative = inhibition, hits mostly inhibitors; purified TGR, DTNB reduction, TNB absorbance 405 nm; actives 3% (n = 360,000); Q962Y6; further: nearly all actives have a fitted effect of over 60% in size
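Kinetic colorimetric format: TGR-catalysed, NADPH-driven DTNB reduction monitored via TNB absorbance. Enzyme dispensed at 20 nM; compound exposure 15 min at room temperature before reaction start.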
RE007 growth inh: less growth of the S. pombe RE007 Vpr strain; S. pombe RE007 Vpr strain, BacTiter-Glo ATP luminescence, 24 h; Potency, µM (doses to about 92.2 µM), inactives show top-dose activity change, negative = less growth, most hits filed as inhibitors; actives 0.21% (n = 360,000); AID 651644; active means well fitted falling curve with a large enough effect; inconclusive means small, poorly fitted or top-dose-only effect; inactive means no such curve, though single readings can be large or run the other way; further: nearly all actives have a fitted effect of over 50% in size
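Fission yeast RE007 carrying one integrated HIV-1 vpr copy, seeded at OD 0.01 in PMG+AL medium with 23 nL pinned compound. Grown 24 h at 30 degrees; viability read by BacTiter-Glo luminescence after 5 min.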
HCV inhibitor: HCV inhibition. Huh7.5.1 HCVcc-Cre infection, luciferase reporter, 44 h. Potency, µM (doses to about 41.8 µM), for the others: at the highest dose activity change, negative = inhibition, hits mostly inhibitors. actives 3.4% (n = 340,000). AID 651820
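1,000 cells/well; 4 h culture; + compound; + HCVcc-Cre (~0.5 moi); 44 h; luciferase substrate, RT 15 min; read 15 sec.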
FMDV antiviral: blocks foot and mouth disease virus. FMDV antiviral cell-based qHTS. Potency, µM (titrated, usually from 57.9 µM), for the others: at the highest dose activity change, negative = inhibition, usual class: inhibitors. actives 1.2% (n = 410,000). AID 1159524; calls by dose curve; tested in HEK293T cells; further: read-out not given here; nearly all actives have a fitted effect of over 45% in size
Lassa entry inh: blocks Lassa virus binding to or entry into cells. Lassa virus pseudotype entry inhibition, cell reporter. actives 1.2% (n = 300,000). Potency, µM (titrated, usually from 37.9 µM), for the others: at the top dose activity change, negative = inhibition, hits mostly inhibitors; calls by dose curve; tested in HEK293 cells; further: nearly all actives have a fitted effect of over 50% in size
MARV entry inh: blocks Marburg virus binding to or entry into cells | Marburg virus pseudotyped entry inhibition, cell reporter | Potency, µM (highest dose often 37.8 µM), inactives show at the top dose activity change, negative = inhibition, usual class: inhibitors | actives 1.8% (n = 300,000) | AID 540276; calls by dose curve; tested in HEK293 cells
The depositor's hits bear a star; ? = inconclusive; . = no result given; ! = repeats disagree; [ ] = remark or other dose. This is a sample that favours compounds with a hit; in the whole collection about 7.2% have one here. Unless noted, the call rests on the fitted dose curve; in most records, active means well fitted curve in the direction sought with a large enough effect; inconclusive means small, poorly fitted or top-dose-only effect, or another doubt; inactive means no such curve, though single readings can be large; an effect the other way counts as inactive or inconclusive. On the % scale 0 is the no-effect control and ±100 the full control effect; potency means the concentration at half of the fitted maximal effect.

SMILES	Sm TGR inh	RE007 growth inh	HCV inhibitor	FMDV antiviral	Lassa entry inh	MARV entry inh
COc1ccccc1NC(=O)COc1ccc(C(=O)OCC(=O)NC(C)(C)C)cc1OC	4%	4%	?	22µM*	.	-6%[46.1 µM]
CCOC(=O)c1c(C)[nH]c(C)c1C(=O)COC(=O)c1cccc(S(=O)(=O)NC)c1	-5%	26%	-25%	-3%	15%	-5%
Cc1ccc(-c2csc(N3CCN(CCCn4c(C(F)(F)F)nc5ccccc54)CC3)n2)cc1	6%	-13%	5%	?	.	.
Cc1c(Cl)ccc2sc(N3CCN(C(=O)CCS(=O)(=O)c4ccc(F)cc4)CC3)nc12	0%	.	.	11µM*	?	.
OC(C#CCN1CCOCC1)(c1ccccc1)C1CCCC1 (configuration not stated)	?	10%	23%	1%	10%	3%
O=[N+]([O-])c1ccc(N2CCOCC2)cc1SCc1ccco1	-3%	-20%	11µM*	-18%	2%	?
CCn1c2ccccc2c2cc(NC(=O)CCCN3C(=O)CCC3=O)ccc21	-14%	8%	3.5µM*	0%	-29%	-28%
O=C(NCc1ccncc1)[C@@H]1CCCN1C(=O)[C@H]1CCCN1	.	12%	.	-22%	.	.
COC(=O)C1=C(c2ccc(C(C)=O)cc2)C[C@@H]2CC[C@H]1N2C	-7%	-4%	7%	1%	.	.
COCCCNC(=O)C[C@H]1C[C@H](C(=O)N2CCCCC2)[C@@]2(CCc3ccccc3)c3[nH]c4ccc(Cl)cc4c3CCN2C1=O	.	0%	5%	40µM*	.	0%
Cc1cc(O)c(C(C)C)cc1C1(c2cc(C(C)C)c(O)cc2C)OC(=O)c2ccccc21	13%	-5%	5.6µM*	?	?	?
COc1cccc(CNCCC2=C3C=CC=CC3N=C2)c1 (configuration not stated)	.	.	.	.	.	11µM*
COc1ccc(C(=O)N2CCn3c2nc2ccccc23)cc1	7%[57.1 µM]	0%	19%	26%	13%	23%[46.1 µM]
CN(CC(=O)Nc1ccc(Cl)cc1)c1ccc(S(=O)(=O)N2CCCCC2)cc1[N+](=O)[O-]	-1%	-1%	13µM*	?	?	?
COc1ccc(C(C)=O)cc1COC(=O)c1cc(=O)c2ccccc2o1	1.8µM*	?	-4%	-7%	3%	15%[46.1 µM]
O=C(O)CCCNc1cc(N2CCN(C3CCCCC3)CC2)c2noc3c2c1C(=O)c1ccccc1-3	0%	.	.	-7%	?	2%[46.1 µM]
N#CC(C#N)=NNc1ccc(S(=O)(=O)N2CCCC2)cc1	20µM*	0%	1%	32µM*	28%	?
CCN(CC)c1ccc(/C=C(\C#N)C(=O)NCc2ccccc2)cc1	-9%	-1%	25µM*	0%	?	3%
CCOC(=O)N1CCC(NC(=O)c2cnn(-c3ccc(F)cc3F)c2C2CCN(C(=O)OC(C)(C)C)CC2)CC1	-15%	.	.	-9%	?	.
C#Cc1ccccc1C[C@]1(C(=O)OC)C=C[C@H](C)[C@@H](c2ccccc2Br)N1C(=O)C(F)(F)F	.	.	.	.	.	7%[14.2 µM]
COc1ccccc1NC(=O)C1C2C=CC(O2)C1C(=O)O (configuration not stated)	40µM*	.	.	.	.	.
CCN(CC)CCCNC(=O)c1c(O)c2c([nH]c1=O)CCCC2	8%	-3%	-2%	.	-1%	?
CCN1C(=O)/C(=C\c2ccc(-c3ccc([N+](=O)[O-])cc3OC)o2)SC1=Nc1cccc(C(=O)O)c1	35µM*	-12%	-6%	-9%	.	.
Cc1ccc(C(C)C)c(OCCCn2ccnc2C)c1	89µM*	5%	?	-25%	-25%	?
COc1ccc(N(C(=O)CCC(=O)Nc2cc(C)on2)C(C(=O)NC2CCCC2)c2ccco2)cc1 (configuration not stated)	25%	18%	-14%	25%	2%	-2%[46.1 µM]
SMILES	Sm TGR inh	RE007 growth inh	HCV inhibitor	FMDV antiviral	Lassa entry inh	MARV entry inh
Cn1c(CNC(=O)c2ccco2)nnc1SCC(=O)c1ccc(F)cc1	10µM*	8%	2%	-9%	8%	5%[46.1 µM]
CCCCOc1ccc(C(=O)Nc2ccc3oc(-c4cccnc4)nc3c2)cc1	0%	.	.	?	-13%[46.1 µM]	.
CCc1cccc(C)c1Nc1c(-c2ccc(N3CCOCC3)cc2)nc2ncccn12	-9%	.	.	-22%	3%[46.1 µM]	10%[46.1 µM]
C=CC#CC[N+]1(CC#Cc2ccccc2)CCOCC1	40µM*	7%	36%	0%	10%	?
CCOC(=O)N1CCc2c(sc3c2c(=O)n(-c2ccc(Cl)cc2)c(=O)n3CC(C)C)C1	1%	.	.	-3%	-15%[46.1 µM]	9%[46.1 µM]
Cc1ccc(/C=N/Nc2cc(C)nc(NCc3ccccc3)n2)cc1	13%	-15%	7.1µM*	-23%	?	?
O=C(NCCc1ccccn1)C1CC12CCN(C(=O)c1ccc(F)cc1Cl)CC2 (configuration not stated)	.	.	.	0%	.	.
CC1=CC(C)(C)N2C(=O)C3(SCC(=O)N3c3ccc(F)cc3)c3cc(C)cc1c32 (configuration not stated)	-1%	3%	?	18µM*	-3%	?
O=c1c2cc3c(cc2nc2sc(Nc4ccc(F)cc4F)nn12)OCO3	0%	.	.	25%	-9%[46.1 µM]	2%[46.1 µM]
CCn1c2ccccc2c2cc(NC(=O)c3cc(OC)cc(OC)c3)ccc21	10%	0%	?	-7%	?	?
COc1cc(CNCCCO)ccc1OCC(=O)NC(C)(C)C	10%	-15%	16%	0%	1%	-2%[46.1 µM]
CCN(CC)c1nc2cc(OC)ccc2cc1C#N	35µM*	.	?	?	.	3%
O=C(NCCc1ccccc1)c1ccc2c(c1)OCCO2	0%	14%	22%	1.8µM*	0.35µM*	0.45µM*
Cc1ccc(C2C(=O)c3ccccc3C2=O)cc1	1%	16%	10%	13%	22%	17%
O=C(NC1CCCCCC1)C1CCN(C(=O)N2CCOc3ccc(Cl)cc32)CC1	-3%	.	.	-5%	?	.
COc1cccc(/C=N/Nc2ccc([N+](=O)[O-])cn2)c1O	7%	-33%	1.1µM*	?	?	?

From PubChem
